Where “and” joins values, the source holds several entries; their conditions need not be identical. Equal values may be shown once. Inconclusive results are not listed. Calls of active or inactive are those of the source. Unless noted, calls follow the shape of the full dose curve.

The nature of experiment [1]: Nuclear factor erythroid 2-related factor 2/antioxidant responsive element (Nrf2/ARE) small molecule agonists: qHTS cell viability counter screen in human keratinocytes (AID 1919968; active = well fitted curve in the direction sought with a large enough effect in the repeat runs; an effect the other way counts as inactive or inconclusive; also: nearly all actives have a fitted effect of over 55% in size; also: potency is read from the fitted curve at half-maximal effect). Put shortly: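 Seed 1,500 KeratinoSens cells per well, then incubate 5 h at 37 C/5% CO2. Add compounds in DMSO and incubate 23 h. Add CellTiter-Fluor, wait 1 h and read fluorescence.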
A general note: qHTS replaces the single test concentration by a dilution series.

A short description of experiment [2]: Nuclear factor erythroid 2-related factor 2/antioxidant responsive element (Nrf2/ARE) small molecule agonists: luciferase reporter gene qHTS assay in human keratinocytes (AID 1919969). Also: nearly all actives have a fitted effect of over 35% in size. Also: potency is read from the fitted curve at half-maximal effect. In general terms: A reporter such as luciferase makes a cellular process visible.
The target in experiment [3] is Gonadotropin-releasing hormone receptor (Homo sapiens) (UniProt P30968). In words: Human gonadotropin-releasing hormone receptor (GnRHR) small molecule agonists, calcium flux assay in GnRHR-HEK293 cells (AID 1920063). Also: nearly all actives have a fitted effect of over 35% in size. Put shortly:
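Cells: HEK293 stably expressing human GnRHR. Steps: overnight (18 h) culture, 1 h calcium dye loading at 37 C, compound addition, kinetic fluorescence read at 480/540 nm. Each compound tested at 15 concentrations in triplicate.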
On the technique in general: A change in cytosolic calcium serves as a functional read-out for many receptors and channels.

For experiment [4], the target named is KiSS-1 receptor (Homo sapiens) (UniProt Q969F8). Description: Human kisspeptin (KISS1R) small molecule agonists, calcium flux assay in KISS1R-HEK293 cells (AID 1920064; active = well fitted curve in the direction sought with a large enough effect in the repeat runs; an effect the other way counts as inactive or inconclusive). Put shortly:
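Cells plated and incubated 18 h; dye added, 1 h at 37 C; compounds in DMSO pinned in; signal read at 480/540 nm every second for 3 min. Each compound tested at 15 concentrations in triplicate.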

A short description of experiment [5]: p53 small molecule agonists, cell-based qHTS assay with human liver microsomes (AID 1963577).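 Also: p53 response element beta-lactamase reporter cells with liver microsomes plus NADPH.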 An outline of the steps: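 Metabolically competent format: test substances, human liver microsomes and NADPH (both 0.5 mg/mL final) incubated with p53RE-bla cells 16 h at 37 C. Beta-lactamase reporter signal then quantified by fluorescence.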
The nature of experiment [6]: p53 small molecule agonists, cell-based qHTS assay with rat liver microsomes: qHTS cell viability counter screen (AID 1963580). Also: nearly all actives have a fitted effect of over 45% in size. An outline of the steps: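 Intracellular ATP, by CellTiter-Glo luminescence, defines viability. HCT-116 p53RE-bla cells, 4,000 per well, were compound-treated in the presence of rat liver microsomes and NADPH for 16 h at 37 C.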
Experiment [7] can be described thus: p53 small molecule agonists, cell-based qHTS assay: qHTS cell viability counter screen (AID 1963581). Also: nearly all actives have a fitted effect of over 45% in size. Put shortly:
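Cells: HCT-116 with p53 response element-driven beta-lactamase. Treatment: 16 h, 37 C, compounds in DMSO. Read: CellTiter-Glo luminescence after 30 min RT.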

Experiment [8] in a line: p53 small molecule agonists, cell-based qHTS assay (AID 1963582; active = well fitted activation curve with a large enough effect in the signal ratio in the repeat runs, not every such curve was filed as active; the % refers to the signal ratio; also: potency is read from the fitted curve at half-maximal effect). Put shortly: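 Quantitative HTS in p53RE-bla cells: after a 5 h settling period, compounds delivered in DMSO were left on cells for 16 h at 37 C, and reporter induction was measured as fluorescence following 2 h substrate loading.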
In experiment [9] the target is 5-hydroxytryptamine receptor 2A (Homo sapiens) (UniProt P28223). Description: 5-hydroxytryptamine receptor 2A (HTR2A) small molecule antagonists, cell-based qHTS assay (AID 1963586). Also: nearly all actives have a fitted effect of over 45% in size. Put shortly:
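Antagonist-mode intracellular calcium assay: DOI (4 nM) added after 5 min compound pre-incubation at room temperature to dye-loaded HTR2A-CHO cells. Fluorescence followed for 3 min, sampled every second.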

Experiment [10] shares this target. In words: 5-hydroxytryptamine receptor 2A (HTR2A) small molecule agonists, cell-based qHTS assay (AID 1963587). Also: nearly all actives have a fitted effect of over 30% in size. An outline of the steps:
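Kinetic calcium-flux fluorescence (2 min, 1 sec intervals) after compound addition in agonist mode. HTR2A-CHO cells were cultured 18 h, then dye-loaded 1 h at 37 C.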

Experiment [11] concerns the target Muscarinic acetylcholine receptor M1 (Homo sapiens) (UniProt P11229). In words: Cholinergic receptor muscarinic 1 (CHRM1) small molecule antagonists, cell-based qHTS assay (AID 1963588). Also: nearly all actives have a fitted effect of over 40% in size. Put shortly:
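CHRM1-CHO calcium-flux assay, antagonist mode. Cells were seeded 18 h, dye-loaded 1 h at 37 C and given compound for 5 min at RT, then acetylcholine was added at 50nM. FDSS fluorescence was read 3 min; 15 concentrations, three runs.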

The target is the same in experiment [12]. Description: Cholinergic receptor muscarinic 1 (CHRM1) small molecule agonists, cell-based qHTS assay (AID 1963589). Also: nearly all actives have a fitted effect of over 35% in size. An outline of the steps: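 Agonist-mode qHTS in CHO cells stably carrying human muscarinic M1. Intracellular calcium is tracked by fluorescence every second after compound transfer; each compound runs at 15 concentrations in three independent runs.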

The nature of experiment [13]: cAMP Responsive Elements (CRE) small molecule agonists, cell-based qHTS assay (AID 1963590). Put shortly:
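Agonist mode qHTS in CRE-bla HEK 293T cells: compounds dosed from DMSO for 3 h at 37 C/5% CO2, followed by LiveBLAzer B/G FRET substrate for 2 h at room temperature.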

Experiment [14] can be described thus: cAMP Responsive Elements (CRE) small molecule antagonists, cell-based qHTS assay (AID 1963591; active = well fitted inhibition curve with a large enough effect in the signal ratio in the repeat runs, not every such curve was filed as active; the % refers to the signal ratio). Put shortly:
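Antagonist mode: test compounds are co-incubated with the adenylyl cyclase activator NKH477 (0.25 uM final) on CRE-bla HEK293T cells for 3 h at 37 °C, followed by LiveBLAzer substrate loading.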

Experiment [15] addresses Beta-2 adrenergic receptor (Homo sapiens) (UniProt P07550). In words: Adrenergic beta2 receptor (ADRB2) small molecule antagonists, cell-based qHTS assay (AID 1963592). Also: series mostly up to about 92 µM; nearly all actives have a fitted effect of over 50% in size. Put shortly: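 Cells (CHO, stable ADRB2 overexpression) incubated 18-20hr at 37C; compounds added from DMSO; agonist mix (1nM isoproterenol, 100uM IBMX, 25uM Ro-20-1724) added; 0.5hr RT; d2-cAMP and anti-cAMP-cryptate added; 1hr RT; 665/615 nm read.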

For experiment [16] the target is unchanged. Description: Adrenergic beta2 receptor (ADRB2) small molecule agonists, cell-based qHTS assay (AID 1963593).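 Also: CHO cells stably overexpressing human ADRB2.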 An outline of the steps: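 CHO cells stably over-expressing ADRB2 were plated overnight at 37C, then dosed with compounds plus a stimulation mix containing 100uM IBMX and 25uM Ro-20-1724 for 0.5hr at room temperature. cAMP was measured by HTRF competition, 1hr.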

In experiment [17] the target is D(2) dopamine receptor (Homo sapiens) (UniProt P14416). Description: Dopamine D2 receptor (DRD2) small molecule agonists, cell-based qHTS assay (AID 1963594). Also: nearly all actives have a fitted effect of over 35% in size. An outline of the steps:
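cAMP accumulation in DRD2-HEK293 cells measured by HTRF after 1 h detection; compounds added 10 min before NKH477 (200nM […]) forskolin-analogue stimulation, 30 min at room temperature, with Ro20-1724 present at 0.1 mM final.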

Experiment [18] is described as follows: p53 small molecule agonists, cell-based qHTS assay with human liver microsomes: qHTS cell viability counter screen (AID 1963579). Also: nearly all actives have a fitted effect of over 45% in size. Also: potency is read from the fitted curve at half-maximal effect. Put shortly: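 Tox21 library compounds, delivered from DMSO stocks, were tested on p53RE-bla cells together with 0.5 mg/mL human liver microsomes and 0.5 mg/mL NADPH (final) over 16 h at 37 C; CellTiter-Glo luminescence served as the cytotoxicity measure.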

The target of experiment [19] is D(2) dopamine receptor (Homo sapiens) (UniProt P14416). In words: Dopamine D2 receptor (DRD2) small molecule antagonists, cell-based qHTS assay (AID 1963595; active = well fitted inhibition curve with a large enough effect in the signal ratio in the repeat runs, with a control signal flat; the % refers to the signal ratio). Put shortly: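 DRD2-HEK293; 0.1 mM Ro20-1724; cpd 10 min RT; NKH477 200 nM + quinpirole 12 nM, 30 min RT; HTRF cAMP (cAMP-d2/anti-cAMP cryptate), 665/620 nm ratio after 1 h.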
Chain of D(2) dopamine receptor (Homo sapiens) (P14416 whole entry, looked up): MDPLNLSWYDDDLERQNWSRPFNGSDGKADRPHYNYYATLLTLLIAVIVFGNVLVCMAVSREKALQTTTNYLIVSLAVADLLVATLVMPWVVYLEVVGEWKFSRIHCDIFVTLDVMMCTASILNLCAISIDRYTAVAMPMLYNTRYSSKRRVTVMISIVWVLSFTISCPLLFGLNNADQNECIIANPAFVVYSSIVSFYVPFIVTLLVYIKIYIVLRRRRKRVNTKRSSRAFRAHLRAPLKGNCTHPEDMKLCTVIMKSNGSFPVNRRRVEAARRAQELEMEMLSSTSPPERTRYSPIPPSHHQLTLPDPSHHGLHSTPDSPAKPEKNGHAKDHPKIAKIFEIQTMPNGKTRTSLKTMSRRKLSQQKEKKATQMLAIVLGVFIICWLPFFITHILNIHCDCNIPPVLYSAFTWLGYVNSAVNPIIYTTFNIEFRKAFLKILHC

Chain of 5-hydroxytryptamine receptor 2A (Homo sapiens) (P28223 whole entry, looked up): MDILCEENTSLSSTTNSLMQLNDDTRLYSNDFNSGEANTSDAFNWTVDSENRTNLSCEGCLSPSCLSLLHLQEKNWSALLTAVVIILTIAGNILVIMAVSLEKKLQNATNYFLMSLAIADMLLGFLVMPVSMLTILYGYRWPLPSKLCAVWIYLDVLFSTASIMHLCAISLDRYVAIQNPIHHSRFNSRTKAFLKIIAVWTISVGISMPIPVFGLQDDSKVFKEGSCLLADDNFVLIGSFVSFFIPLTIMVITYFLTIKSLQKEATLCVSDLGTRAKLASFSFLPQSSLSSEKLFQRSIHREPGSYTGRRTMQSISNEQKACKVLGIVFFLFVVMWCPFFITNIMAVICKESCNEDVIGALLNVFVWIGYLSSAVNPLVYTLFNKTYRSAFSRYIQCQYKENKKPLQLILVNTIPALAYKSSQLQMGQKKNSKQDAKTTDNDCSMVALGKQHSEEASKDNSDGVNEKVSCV
Chain of Beta-2 adrenergic receptor (Homo sapiens) (P07550 whole entry, looked up): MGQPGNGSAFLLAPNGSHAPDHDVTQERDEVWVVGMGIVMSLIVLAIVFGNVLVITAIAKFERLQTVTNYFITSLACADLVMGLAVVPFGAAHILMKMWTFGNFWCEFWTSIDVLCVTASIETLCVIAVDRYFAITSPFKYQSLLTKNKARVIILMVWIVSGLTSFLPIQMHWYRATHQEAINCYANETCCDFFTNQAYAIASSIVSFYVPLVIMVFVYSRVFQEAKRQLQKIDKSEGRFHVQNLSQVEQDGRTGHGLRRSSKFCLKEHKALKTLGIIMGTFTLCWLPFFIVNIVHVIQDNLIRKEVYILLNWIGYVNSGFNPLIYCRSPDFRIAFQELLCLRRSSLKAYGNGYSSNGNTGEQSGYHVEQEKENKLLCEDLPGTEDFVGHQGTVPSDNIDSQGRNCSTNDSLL
Chain of Muscarinic acetylcholine receptor M1 (Homo sapiens) (P11229 whole entry, looked up): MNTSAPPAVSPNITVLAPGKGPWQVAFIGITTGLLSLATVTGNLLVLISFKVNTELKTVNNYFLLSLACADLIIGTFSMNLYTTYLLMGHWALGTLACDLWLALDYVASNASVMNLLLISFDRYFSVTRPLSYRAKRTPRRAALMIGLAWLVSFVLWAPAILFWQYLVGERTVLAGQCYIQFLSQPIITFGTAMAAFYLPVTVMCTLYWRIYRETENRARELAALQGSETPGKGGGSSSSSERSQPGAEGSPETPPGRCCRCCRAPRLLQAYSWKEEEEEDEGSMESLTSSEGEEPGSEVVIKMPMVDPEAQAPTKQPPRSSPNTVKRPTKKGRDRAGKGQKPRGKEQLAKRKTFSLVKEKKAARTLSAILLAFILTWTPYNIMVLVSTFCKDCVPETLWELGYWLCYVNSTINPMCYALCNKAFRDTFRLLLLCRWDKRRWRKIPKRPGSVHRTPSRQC
Chain of KiSS-1 receptor (Homo sapiens) (Q969F8 whole entry, looked up): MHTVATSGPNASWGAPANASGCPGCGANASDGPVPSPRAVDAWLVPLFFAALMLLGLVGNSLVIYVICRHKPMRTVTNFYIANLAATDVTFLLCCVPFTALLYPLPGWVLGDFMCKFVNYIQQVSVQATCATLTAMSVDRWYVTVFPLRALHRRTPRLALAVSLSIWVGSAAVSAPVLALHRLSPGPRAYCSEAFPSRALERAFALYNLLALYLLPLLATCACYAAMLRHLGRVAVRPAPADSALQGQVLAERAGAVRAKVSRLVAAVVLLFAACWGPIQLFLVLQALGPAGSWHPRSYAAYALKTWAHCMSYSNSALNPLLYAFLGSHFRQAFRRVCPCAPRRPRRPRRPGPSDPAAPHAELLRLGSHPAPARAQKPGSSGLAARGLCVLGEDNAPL
Chain of Gonadotropin-releasing hormone receptor (Homo sapiens) (P30968 whole entry, looked up): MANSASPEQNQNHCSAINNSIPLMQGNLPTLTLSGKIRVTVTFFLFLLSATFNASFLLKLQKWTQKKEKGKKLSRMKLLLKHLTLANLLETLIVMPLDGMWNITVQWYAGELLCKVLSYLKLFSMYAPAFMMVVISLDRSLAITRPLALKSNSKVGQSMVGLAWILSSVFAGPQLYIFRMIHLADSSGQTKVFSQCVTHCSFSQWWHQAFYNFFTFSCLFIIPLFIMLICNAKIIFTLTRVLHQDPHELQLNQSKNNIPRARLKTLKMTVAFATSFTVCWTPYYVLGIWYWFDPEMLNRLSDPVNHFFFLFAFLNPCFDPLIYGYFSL

On to `Cn1c(=O)c2[nH]c(Br)nc2n(C)c1=O`, for which the Potency entry in experiment [1], in experiment [2], in [3], in experiment [4], in experiment [5] and in [6] was “inactive” throughout. Further, the Potency entry in [7], in experiment [8], in experiment [9], in [10], in experiment [11] and in [12] was “inactive” throughout. The Potency entry in experiment [13], in [14], in [15], in [16] and in [17] was “inactive” in each case.

`CCOC(=O)c1ccc(OCCN2C[C@H](O)[C@@H](O)[C@H](O)[C@H]2CO)cc1`: the Potency result in experiment [1], in [2], in [3], in experiment [4], in [5] and in experiment [18] was “inactive” each time. For the same compound, the Potency result in experiment [7], in experiment [8], in [9], in [10], in experiment [11] and in [12] was “inactive” in each case. Also, the Potency entry in [13], in [14], in experiment [15], in experiment [16], in [17] and in [19] was “inactive” throughout.

Turning to `CCO[Si](C)(C)OCC`, the Potency result in experiment [1], in experiment [2], in experiment [3], in experiment [4], in experiment [5] and in [18] was “inactive” in each case. Also, the Potency result in experiment [6], in experiment [7], in experiment [9], in [10], in experiment [11] and in experiment [12] was “inactive” each time. Further, the Potency entry in experiment [13], in experiment [14], in experiment [16] and in experiment [17] was “inactive” in each case.

Take `O=C(O)CCc1ccccc1`: the Potency entry in [1], in experiment [2], in experiment [3], in experiment [4], in experiment [5] and in experiment [18] was “inactive” throughout. Besides, the Potency result in experiment [6], in experiment [8], in experiment [9], in [10], in experiment [12] and in experiment [13] was “inactive” each time. The Potency result in [15], in [16], in experiment [17] and in [19] was “inactive” each time.

`CN(C)c1ccc2nc3ccc(=[N+](C)C)cc-3sc2c1`: the Potency in experiment [1] is 54.5 µM (active); in experiment [2] it was 10.4 µM (active) and 15.4 µM (active) and 13.3 µM (active); in experiment [18], 8.14 µM (active); in experiment [8], 28.9 µM (active). For the same compound, the Potency result in experiment [3], in [4], in experiment [5], in experiment [7], in [9] and in experiment [10] was “inactive” throughout. Further, the Potency entry in [11], in experiment [13] and in experiment [14] was “inactive” each time.

Take `O=Cc1cc2ccccc2o1`: the Potency result in experiment [1], in [2], in [3], in [4], in experiment [5] and in [18] was “inactive” throughout. In addition, the Potency result in experiment [6], in experiment [7], in experiment [8], in experiment [9], in experiment [12] and in experiment [13] was “inactive” each time. Further, the Potency result in experiment [14], in [15], in experiment [16] and in [17] was “inactive” each time.

Consider `CC1CNCC(C)O1` (stereo unspecified), for which the Potency entry in experiment [1], in experiment [2], in experiment [3], in experiment [4], in experiment [5] and in [18] was “inactive” in each case. Also, the Potency result in [6], in experiment [7], in experiment [8], in experiment [9], in experiment [10] and in experiment [11] was “inactive” each time. Moreover, the Potency entry in [12], in [14], in experiment [15], in [16], in [17] and in [19] was “inactive” each time.

On to `NCCC(O)(P(=O)(O)O)P(=O)(O)O`, for which the Potency result in [1], in experiment [2], in experiment [3], in [4], in experiment [5] and in experiment [18] was “inactive” in each case. Also, the Potency result in [6], in experiment [7], in experiment [9], in [10], in experiment [11] and in experiment [12] was “inactive” in each case. In addition, the Potency result in [13], in experiment [14], in [15], in experiment [16] and in [17] was “inactive” each time.

Source of the values: PubChem BioAssay (Tox21).
